Assay results: PubChem BioAssay AID651803 (National Center for Advancing Translational Sciences (NCATS), 2012)
Fewer than 10 of roughly 1,200 compounds were called active. Calls come from the whole dose curve; as a rule, active = well fitted curve in the direction sought with a large enough effect; inconclusive = small, poorly fitted or top-dose-only effect, or another doubt; inactive = no such curve, though single readings can be large or run the other way. A selection follows.

target: Transcriptional regulator ERG (Homo sapiens) (UniProt P11308); assay: qHTS for Small Molecule Inhibitors of the ERG Ets/DNA interaction: TR assay against cherry picks; settings: ERG Ets domain-DNA fluorescence polarization, Texas red probe; series mostly up to 154 µM; activity change, negative = inhibition: at the top concentration; note: % of control where 0% means no effect
From the text: The Ets family of proteins is a family of ~30 conserved transcription factors defined by the presence of an ~85 amino acid domain referred to as the Ets domain, which mediates sequence-specific DNA binding to a core DNA element GGAA/T.The Ets family member ERG has been linked to several neoplasms. […] More extensive studies of the effects of over-expression of ERG in prostate cells have recently been carried out and have shown that over-expression of ERG results in increased invasion. […] We will carry out a high throughout screen to identify inhibitors of the interaction between ERG and DNA using a fluorescence polarization (FP) assay with a His-tagged ERG Ets domain and fluorescently-labeled DNA probes to develop small molecule inhibitors of this interaction as probes to test this hypothesis and lay the groundwork for the development of targeted therapies against ERG. This is the confirmation against the cherry picks in theprimary screening assay. NIH Molecular Libraries Probe Production Network [MLPCN] NIH Chemical Genomics Center [NCGC] Grant: NS066464 PI Name: John Bushweller, University of Virgina
1.5 ul of protein solution (1 uM ERG domain in 300mM KCl, 50mM Tris-HCl, 1mM EDTA, 1mM DTT, pH 7.5); 20 nl Control plate and compound library plate; 1.5 ul mixture of 5 nM Fluorescein-DNA and 100nM Texas-615-DNA solution in same buffer as above solution; measure fluorescence polarization sequentially for fluorescein (Excitation = 480 nm, Emission = 535s, 535p nm) and Texas red (Excitation = 555 nm, Emission = 632s, 632p nm).

Transcriptional regulator ERG (Homo sapiens), sequence (P11308 whole entry, looked up, the tested form may be a part): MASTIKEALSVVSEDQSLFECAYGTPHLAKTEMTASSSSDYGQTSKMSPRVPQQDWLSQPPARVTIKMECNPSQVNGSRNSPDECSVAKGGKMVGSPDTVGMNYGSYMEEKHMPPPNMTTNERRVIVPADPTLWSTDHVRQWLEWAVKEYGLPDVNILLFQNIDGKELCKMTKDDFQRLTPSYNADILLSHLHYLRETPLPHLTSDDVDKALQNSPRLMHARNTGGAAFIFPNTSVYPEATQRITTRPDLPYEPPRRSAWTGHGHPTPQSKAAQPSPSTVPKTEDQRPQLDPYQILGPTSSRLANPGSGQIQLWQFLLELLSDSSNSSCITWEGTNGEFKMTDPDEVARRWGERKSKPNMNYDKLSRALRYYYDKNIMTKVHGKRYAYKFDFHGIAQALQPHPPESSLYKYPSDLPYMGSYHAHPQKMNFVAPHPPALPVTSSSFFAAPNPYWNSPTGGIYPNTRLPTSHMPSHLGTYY

Activity change, negative = inhibition, inactive:
O=C(OCCOCCN=C1NS(=O)(=O)c2ccccc21)c1ccccc1Br 4.92%
CC(=O)Nc1ccc(NC(=O)Cn2c(=O)n(-c3ccccc3)c(=O)c3oc4ccccc4c32)cc1 0.864%
COc1ccc(C(=O)n2nc(C)c(Br)c2C)cc1OC 1.94%
N#Cc1c(C(F)(F)F)cc(-c2cccs2)nc1SCC(=O)Nc1cccc(Br)c1 5.95%
N#CCCN(C(=S)NC(=O)C1CCCCC1)c1ccccc1F -3.69%
Cc1ccc2c(COC(=O)c3ccccc3Br)cc(=O)oc2c1 -0.0577%
COc1ccc(NC(=O)NCc2ccccn2)c(OC)c1 -2.62%
O=C(c1ccccc1)c1ccc[nH]1 -4.34%
Cc1ccc([N+](=O)[O-])c2c1C(N1CC(C)OC(C)C1)C(C)(C)O2 (stereo not drawn) 5.79%
COc1ccccc1NC(=O)Cn1c(=O)n(CCC(=O)NCC2CCCO2)c(=O)c2cc(OC)c(OC)cc21 (stereo not drawn) 0.0258%
Clc1ccc(-c2csc(N/N=C/c3ccco3)n2)cc1 -19.8%
CCOC(=O)CC1COCCN1Cc1cn[nH]c1-c1cc(OC)c(OC)c(OC)c1 (stereo not drawn) 5.39%
COc1cc(C(=O)Nc2ccc(Cl)c([N+](=O)[O-])c2)cc(OC)c1OC -8.44%
COc1cccc2c1C(=N)c1c(O)c3c(c(O)c1C2=O)CC(O)(C(C)=O)CC3OC1CC(N)C(O)C(C)O1 (stereo not drawn) 10.9%
O=C(NCc1cccc(Cl)c1)c1ccncc1 -9.86%
Cc1cccc(C)c1NC(=O)C1(N2C(=O)CC2c2ccccc2)CCCCC1 (stereo not drawn) 0.216%
CC1(C)CC2CC(C)(CN2C(=O)c2ccc([N+](=O)[O-])cc2)C1 (stereo not drawn) 0.742%
CN(C)c1nc(N)nc(Cn2nnc(-c3ccc(C(F)(F)F)cc3)n2)n1 3.53%
CC(NC(=O)c1cn(C)c2ccc(S(=O)(=O)N3CCCC3)cc2c1=O)c1ccccc1 (stereo not drawn) -1.61%
Cc1[nH]c(=O)[nH]c(=O)c1/C=N/NC(=O)[C@H](C)N 2.01%
CCOC(=O)N1CCC(NC(=O)CSCc2nc(-c3ccc(OCC)cc3)oc2C)CC1 -9.6%
CC(C)(O)CN(CCCNC(=S)Nc1ccccc1)C(=S)Nc1ccccc1 -0.187%
S=c1[nH]nc(CSCCOc2ccccc2)o1 -12.2%
Cn1c(CO)cnc1SCc1ccc(F)cc1 18.1%
COc1ccc(CNC(=O)c2cccnc2SC)cc1OC -8.6%
Cc1cc(C)c2c(N)c(C(=O)c3ccc(Cl)cc3)sc2n1 5.05%
CCC1Oc2ccccc2N(CC(=O)NC2CC2)C1=O (stereo not drawn) -0.665%
Oc1c(Cl)cc(Oc2cc(Cl)c(O)c(CN3CCOCC3)c2)cc1CN1CCOCC1 -6.09%
COc1ccc(S(=O)(=O)NCCNC(=O)N2CCOCC2)cc1 3.17%
O=C(CCNC(=O)c1ccccc1Cl)NCCCSc1ccccc1 3.19%
Cn1c(CNC(=O)c2cccs2)n[nH]c1=S 5.98%
CCCCC1=NN(C(=O)c2ccco2)C(O)(C(F)(F)F)C1 (stereo not drawn) -2.3%
CCC(=O)N1CCN(c2nc3ccc(Br)cc3s2)CC1 2.3%
